Assay [1] can be described thus: NCI Yeast Anticancer Drug Screen. Data for the rad50 strain (AID 155).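 Also: 0% = growth of vehicle-only cultures of the same strain.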 Particulars: S. cerevisiae rad50 strain growth inhibition, hits give high values. In short, it runs like this:
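Vehicle-treated cultures provide the reference for the growth inhibition reported for compound-exposed, repair-deficient yeast.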

A short description of assay [2]: NCI Yeast Anticancer Drug Screen. Data for the mec2-1 strain (AID 157). To be noted: S. cerevisiae mec2-1 strain, hits give high values. In short, it runs like this:
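mec2-1 yeast strain, carrying an alteration in DNA damage repair or cell cycle control, was exposed to compounds; growth inhibition was measured relative to vehicle-treated controls.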

The nature of assay [3]: NCI Yeast Anticancer Drug Screen. Data for the sgs1 mgt1 strain (AID 161).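 Also: 0% = growth of cultures given vehicle only.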 To be noted: S. cerevisiae sgs1 mgt1 strain, hits give high values. In short, it runs like this: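 This yeast growth screen uses a strain with defined DNA-repair lesions; compound-treated growth is compared with vehicle-treated growth.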
The nature of assay [4]: NCI Yeast Anticancer Drug Screen. Data for the cln2 rad14 strain (AID 165).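 Also: 0% = growth equal to vehicle treated cultures.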 To be noted: S. cerevisiae cln2 rad14 strain, hits give high values. In short, it runs like this: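 Yeast carrying cln2 and rad14 alterations (cell cycle control and DNA damage repair) were exposed to compounds. Growth inhibition was measured against vehicle-treated controls.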
The nature of assay [5]: NCI Yeast Anticancer Drug Screen. Data for the mlh1 rad18 strain (AID 175). To be noted: S. cerevisiae mlh1 rad18 strain growth inhibition, hits give high values. In short, it runs like this: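 Growth inhibition of the yeast strain was measured after compound exposure and expressed relative to vehicle-treated controls. The strain carries defined defects in DNA damage repair.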

A short description of assay [6]: NCI Yeast Anticancer Drug Screen. Data for the bub3 strain (AID 167). To be noted: S. cerevisiae bub3 mutant strain, hits give high values. The method, boiled down: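 Mutant yeast screening strain plus compound; vehicle-treated cultures serve as the 0% inhibition reference.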
The mark [7] stands for this setting: at 5.0 µM (retest, dose inferred, filed as 0.5).
Setting [8] is: at 50.0 µM (retest, dose inferred, filed as 5.0).

Values joined by “and” are separate entries in the source; they are usually repeats but may differ in a detail not shown here. Identical values can stand only once. Compounds without any hit were thinned out: in the full panel of roughly 79,000, 15% have a hit. Values without a mark were called inactive. Active and inactive are the calls of the source. Rule as the data show it: active = growth inhibition above about 70%; inactive = the rest. Where a SMILES comes first, the peptide text is derived from it. [ ]: non-standard residue; d: D form. ξ: configuration not given here. ξV = CC(C)C(N)C(=O)O

Turning to `Cc1c(N)nc(C(CC(N)=O)NCC(N)C(N)=O)nc1C(=O)NC(C(=O)NC(C)C(O)C(C)C(=O)NC(C(=O)NCCc1nc(-c2nc(C(=O)NCCCNCCCCN)cs2)cs1)C(C)O)C(OC1OC(CO)C(O)C(O)C1OC1OC(CO)C(O)C(OC(N)=O)C1O)c1cnc[nH]1` (configuration not stated), the growth inhibition in assay [1] (setting [7]) was 92% (active); in assay [1] (setting [8]), 98% (active); in assay [1] (at 50.0 µM), 99% (active) and 88.6% (active); in assay [2] (setting [7]), 37%; in assay [2] (setting [8]), 98% (active); in assay [2] (at 50.0 µM) it was 99.2% (active) and 88.1% (active). Also, the growth inhibition was 77% (active) in assay [3] (setting [7]); 98% (active) in assay [3] (setting [8]); 99% (active) and 88.2% (active) in assay [3] (at 50.0 µM); 65% in assay [4] (setting [7]); 98% (active) in assay [4] (setting [8]); 97.7% (active) and 86.5% (active) in assay [4] (at 50.0 µM). Besides, the growth inhibition is 94% (active) in assay [5] (setting [7]); 98% (active) in assay [5] (setting [8]); 98.9% (active) and 90% (active) in assay [5] (at 50.0 µM).

Regarding `CCSC(=NC)Nc1ccc(Oc2ccc(Cl)cc2)cc1`, the growth inhibition in assay [2] (setting [7]) was 39%; in assay [2] (setting [8]) it was 83% (active); in assay [2] (at 50.0 µM) it was 67.8%; in assay [3] (setting [7]), 40%; in assay [3] (setting [8]) it was 99% (active); in assay [3] (at 50.0 µM), 92.4% (active). For the same compound, the growth inhibition in assay [4] (setting [7]) was 33%; in assay [4] (setting [8]), 75% (active); in assay [4] (at 50.0 µM), 71.1% (active); in assay [6] (setting [7]), 46%; in assay [6] (setting [8]) it was 72% (active); in assay [6] (at 50.0 µM) it was 88.2% (active). In addition, the figures for the growth inhibition in assay [5] (setting [7]), in assay [5] (setting [8]) and in assay [5] (at 50.0 µM) were 46%, 97% (active) and 81.6% (active), respectively.

As to `NCCCC(=O)O`, the growth inhibition in assay [1] (at 50.0 µM) was -5.85% [middle of 4 runs]; in assay [4] (at 50.0 µM) it was 6.95% [middle of 4 runs]; in assay [6] (at 50.0 µM) it was -15.2% [middle of 4 runs].

Regarding `COC1OC2COC(c3ccccc3)OC2C2OC12` (configuration not stated), the growth inhibition in assay [1] (at 50.0 µM) was -7.7% [middle of 4 runs]; in assay [2] (at 50.0 µM) it was -2.5% [middle of 4 runs]; in assay [4] (at 50.0 µM) it was 3.15% [middle of 4 runs]; in assay [6] (at 50.0 µM), -4.2% [middle of 4 runs]; in assay [5] (at 50.0 µM) it was -12.8% [middle of 4 runs].

As for `O/N=C(\CC(O)(C(F)(F)F)C(F)(F)F)c1cccc(Cl)c1`, the growth inhibition in assay [1] (setting [7]) was 13%; in assay [1] (setting [8]), 80% (active); in assay [1] (at 50.0 µM), 91% (active); in assay [3] (setting [7]), 10%; in assay [3] (setting [8]), 97% (active); in assay [3] (at 50.0 µM), 92.8% (active). Besides, the growth inhibition was 8% in assay [4] (setting [7]); 95% (active) in assay [4] (setting [8]); 89% (active) in assay [4] (at 50.0 µM); 14% in assay [6] (setting [7]); 97% (active) in assay [6] (setting [8]); 90.5% (active) in assay [6] (at 50.0 µM). Moreover, the growth inhibition was 26% in assay [5] (setting [7]), 97% (active) in assay [5] (setting [8]) and 89.3% (active) in assay [5] (at 50.0 µM).

As to `O=C(OC1COC(OC(=O)c2ccccc2)C(OC(=O)c2ccccc2)C1OC(=O)c1ccccc1)c1ccccc1` (configuration not stated), the growth inhibition was 20.4% [middle of 4 runs] in assay [1] (at 50.0 µM); -7.1% [middle of 4 runs] in assay [2] (at 50.0 µM); 9.5% [middle of 4 runs] in assay [3] (at 50.0 µM); -21.6% [middle of 4 runs] in assay [4] (at 50.0 µM); -4.1% [middle of 4 runs] in assay [5] (at 50.0 µM).

Turning to `CC(C)C(NC(=O)CN)C(=O)O` (configuration not stated) (H-Gly-[ξV]-OH), the growth inhibition in assay [3] (setting [7]) was -62%; in assay [3] (setting [8]) it was -64%; in assay [3] (at 50.0 µM), -0.15% and -21.6% and -5.05%; in assay [4] (setting [7]), -59%; in assay [4] (setting [8]), -60%; in assay [4] (at 50.0 µM), 35.5% and 5.7% and -2.4%. The growth inhibition in assay [6] (setting [7]) is -75%; in assay [6] (setting [8]), -79%; in assay [6] (at 50.0 µM), -31.8% and -8.25% and -5.15%; in assay [5] (setting [7]) it was -146%; in assay [5] (setting [8]), -116%; in assay [5] (at 50.0 µM), 16.8% and -21.9% and -0.65%.

For `CCCN(CCC)C(=S)N/N=C/c1ccccn1`, the growth inhibition in assay [1] (setting [7]) was 99% (active); in assay [1] (setting [8]) it was 99% (active); in assay [1] (at 50.0 µM) it was 90.5% (active); in assay [3] (setting [7]) it was 98% (active); in assay [3] (setting [8]) it was 99% (active); in assay [3] (at 50.0 µM) it was 92.4% (active). Also, the growth inhibition is 98% (active) in assay [4] (setting [7]); 100% (active) in assay [4] (setting [8]); 93.5% (active) in assay [4] (at 50.0 µM); 99% (active) in assay [6] (setting [7]); 100% (active) in assay [6] (setting [8]); 92.5% (active) in assay [6] (at 50.0 µM). For the same compound, the figures for the growth inhibition in assay [5] (setting [7]), in assay [5] (setting [8]) and in assay [5] (at 50.0 µM) were 99% (active), 99% (active) and 89.8% (active), respectively.

In the case of `COc1nc2nc(C(O)C(O)CO)cnc2c(=O)n1C` (configuration not stated), the growth inhibition in assay [1] (at 50.0 µM) is -5.55% [middle of 4 runs]; in assay [2] (at 50.0 µM), -6.55% [middle of 4 runs]; in assay [3] (at 50.0 µM), -5.2% [middle of 4 runs]; in assay [6] (at 50.0 µM) it was 7.15% [middle of 4 runs].

`OC1C(O)C(O)C(O)C(O)C1O` (configuration not stated): the growth inhibition was 0.4% [middle of 5 runs] in assay [6] (at 50.0 µM) and 4.3% [middle of 5 runs] in assay [5] (at 50.0 µM).

As to `O=C(O)C1CC(O)CN1` (configuration not stated), the growth inhibition in assay [1] (at 50.0 µM) was 26.6% and 12.2% and -2.5%; in assay [2] (at 50.0 µM), -9.75% and 11.6% and -22.9%; in assay [3] (at 50.0 µM) it was 31.4% and 15.3% and 1.95%; in assay [4] (at 50.0 µM), -4.7% and 4.45% and -18.1%; in assay [6] (at 50.0 µM), 23.1% and 13.8% and 2.75%; in assay [5] (at 50.0 µM) it was 30.6% and 13.9% and 1.9%.

On to `COc1ccc(NC(=O)C(=O)NO)c(OC)c1`, for which the growth inhibition is 19% in assay [1] (setting [7]); 94% (active) in assay [1] (setting [8]); 90.8% (active) in assay [1] (at 50.0 µM); 9% in assay [3] (setting [7]); 94% (active) in assay [3] (setting [8]); 91% (active) in assay [3] (at 50.0 µM). Besides, the growth inhibition in assay [4] (setting [7]) was -10%; in assay [4] (setting [8]), 94% (active); in assay [4] (at 50.0 µM), 87.9% (active); in assay [6] (setting [7]), 4%; in assay [6] (setting [8]) it was 93% (active); in assay [6] (at 50.0 µM), 91.2% (active). Besides, the growth inhibition was -28% in assay [5] (setting [7]), 95% (active) in assay [5] (setting [8]) and 87.9% (active) in assay [5] (at 50.0 µM).
